In the library only some 4% were active in any assay of this set; here they are far more common.
CF NFkB block: inhibitors of PAF-induced NF-kB signaling, primary screen, cell-based, GFP fluorescence, uHTS | KKLEB NF-kB-GFP reporter, GFP fluorescence overnight | inhibition, % at 5 µM | 360,000 compounds, 0.86% hits | AID 588850, 2011;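 active = at least 50% inhibition at 5 µM, scaled per plate between neutral and stimulator controls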;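 also: PAF is a Pseudomonas aeruginosa culture filtrate used as stimulus; plate controls were PAF-stimulated DMSO wells for no effect and unstimulated DMSO wells for full effect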
KKLEB tox: cytotoxicity in KKLEB CF airway cells, primary screen, cytotoxicity control for CF NF-kB inhibitor project, cell-based, uHTS, fluorescence assay plates. KKLEB CF airway cells viability, ATPlite luminescence, overnight; active compounds read low; cells stimulated with P. aeruginosa culture filtrate. activity change (cytotoxicity), % at 5 µM. 360,000 compounds, 0.36% hits. AID 602141, 2011;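 active = corrected activity change at or below -50% at 5 µM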
Peg3 promoter: Peg3 promoter-driven luciferase inhibitors, primary screen, cell-based, HeLa, luciferase luminescence; HeLa PEG-Prom luciferase reporter, overnight; inhibition, % at 20 µM; 360,000 compounds, 1.7% hits;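 active = inhibition of at least 50% at 20 µM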
TWEAK Fn14 block: inhibitors of TWEAK-Fn14 signaling, primary screen, luciferase reporter cells, uHTS; TWEAK-stimulated Fn14 reporter cells, luciferase luminescence, 8 h; inhibition, % at 10 µM; 360,000 compounds, 2% hits; in the data active = inhibition above about 50%
HIF-2a block: HIF-2a reporter inhibitors, primary screen, luminescence, 786-0 RCC cells; 786-0 RCC cells HIF-2a reporter, luciferase luminescence, overnight; inhibition, % at 18.8 µM; 360,000 compounds, 0.72% hits; AID 624352, 2012;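 active = inhibition of the luminescence signal of 40% or more relative to plate controls, in a single-dose primary screen at 18.75 µM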
TROY NFkB inh: inhibitors of TROY-driven NF-kB signaling, primary screen, Q293 LMP1-TROYcd cells, NF-kB luciferase, uHTS. Q293 LMP1-TROYcd NF-kB luciferase reporter, 4 h. inhibition, % at 10 µM. 360,000 compounds, 0.98% hits;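 active = compounds whose plate-normalised and pattern-corrected inhibition of the luciferase reporter signal at the single screening dose is 50% or more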
Mdm2-MdmX confirm: retested Mdm2-MdmX interaction blockers, confirmation, cell-based, luminescence, single concentration, set 2; SaOS-2 split-luciferase Mdm2/MdmX complementation; shares compounds with HIF-2a block; 740 compounds, 99% hits; inhibition, % at 8 µM; AID 504601, 2011;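 active = mean inhibition of the luminescence signal across two replicates at or above 26 percent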
Target sequence (O15151 whole entry, looked up): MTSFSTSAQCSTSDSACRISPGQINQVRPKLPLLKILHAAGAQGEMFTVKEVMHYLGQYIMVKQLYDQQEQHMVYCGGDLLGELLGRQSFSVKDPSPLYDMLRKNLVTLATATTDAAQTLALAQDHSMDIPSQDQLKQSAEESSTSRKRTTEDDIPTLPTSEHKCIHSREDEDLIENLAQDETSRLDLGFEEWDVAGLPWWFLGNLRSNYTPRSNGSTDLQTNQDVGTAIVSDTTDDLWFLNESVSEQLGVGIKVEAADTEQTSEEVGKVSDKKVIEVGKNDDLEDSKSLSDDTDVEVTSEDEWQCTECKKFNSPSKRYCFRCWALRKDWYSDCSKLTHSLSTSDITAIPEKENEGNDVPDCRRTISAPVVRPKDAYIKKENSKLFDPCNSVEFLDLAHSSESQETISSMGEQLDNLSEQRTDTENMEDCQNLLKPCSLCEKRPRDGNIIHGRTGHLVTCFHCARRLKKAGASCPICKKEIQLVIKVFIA
Target sequence (Q00987 whole entry, looked up): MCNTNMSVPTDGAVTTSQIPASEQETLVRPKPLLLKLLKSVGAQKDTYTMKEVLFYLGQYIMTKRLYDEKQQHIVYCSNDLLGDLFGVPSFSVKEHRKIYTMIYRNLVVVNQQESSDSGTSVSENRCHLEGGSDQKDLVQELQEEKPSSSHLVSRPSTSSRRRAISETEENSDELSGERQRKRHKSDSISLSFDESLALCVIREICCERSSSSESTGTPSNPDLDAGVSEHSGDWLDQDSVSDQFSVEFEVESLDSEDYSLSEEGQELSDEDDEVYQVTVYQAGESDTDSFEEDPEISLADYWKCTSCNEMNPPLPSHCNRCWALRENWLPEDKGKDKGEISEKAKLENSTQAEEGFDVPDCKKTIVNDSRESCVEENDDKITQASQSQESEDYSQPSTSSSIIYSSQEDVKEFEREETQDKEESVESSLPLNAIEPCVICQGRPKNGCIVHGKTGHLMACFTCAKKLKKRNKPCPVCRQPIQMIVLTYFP
HIF-2a inh conf: HIF-2a reporter inhibitor retest, confirmation, luminescence, 786-0 RCC cells | AID 651580, 2012 | shares compounds with HIF-2a block | inhibition, % at 18.8 µM | HIF-2a luciferase reporter luminescence, overnight | 1,800 compounds, 56% hits;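 active = mean inhibition across four replicates of at least 40 percent at the single tested concentration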
HIF-1a cs: HIF-1a luciferase reporter signal reduction – MiaPaCa-2 cells, single concentration, counter-screen for HIF-2a inhibitor project, confirmation | AID 651589, 2012 | 1,800 compounds, 72% hits | shares compounds with HIF-2a block | inhibition, % at 18.8 µM | MiaPaCa-2 HIF-1a luciferase reporter, desferoxamine, overnight;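 active = mean inhibition of the reporter signal across four replicates at the single tested dose of 50% or more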
* = called active by the depositor; / = not tested or not shown.

SMILES	CF NFkB block	KKLEB tox	Peg3 promoter	TWEAK Fn14 block	HIF-2a block	TROY NFkB inh	HIF-2a inh conf	HIF-1a cs	others
Cc1nc(NC2=NCN(CCCN3CCOCC3)CN2)nc2c(C)cccc12	-45.6	7.4	10.9	-65.8	4.4	-4.0	/	/	Mdm2-MdmX confirm=66.2*
NCCN1C(=O)S/C(=C\c2ccc3c(c2)OCO3)C1=O	-14.3	11.4	-7.7	65.6*	86.1*	56.8*	95.0*	67.3*
COc1ccc2[nH]c3c(c2c1)CCN1C(=O)C(CC(=O)NCCc2ccccn2)C[C@H](C(=O)N2CCCCC2)[C@@]31CCc1ccccc1 (some centres not stated)	20.7	-12.8	5.6	7.5	6.8	4.5	/	/
COc1ccc(Nc2cc(C)nc3ccc(C)cc23)cc1	-10.5	-0.4	-4.1	-22.6	20.4	-12.2	/	/
CN1C(=O)CSc2ccc(NC(=O)NCc3cccnc3)cc21	9.5	-5.8	12.4	21.6	-6.4	6.4	/	/
COc1ccccc1N1CCN(C(=O)c2noc(C(C)C)c2[N+](=O)[O-])CC1	-3.0	12.5	-4.5	-2.5	7.9	0.5	/	/
CCOc1ccc(-c2cc(CCCC(=O)Nc3cc(OC)ccc3OC)no2)cc1	-11.4	20.8	-38.0	49.9	56.5*	22.9	78.6*	51.7*
CCOC(=O)c1c(CN(CC)CC)oc2cc(Br)c(O)cc12	2.1	-12.7	13.0	7.0	-10.4	0.4	/	/
Nc1nc(-c2ccc(F)cc2)cc(C(F)(F)F)n1	22.7	-15.1	-13.1	-1.7	7.4	-8.3	/	/
COCCNC(=S)N(CCc1c(C)[nH]c2ccc(F)cc12)Cc1ccco1	5.2	-7.5	29.4	2.8	1.7	13.4	/	/
COc1ccccc1C(=O)N/N=C(\C)CC(=O)Nc1ccccn1	-12.9	2.1	-1.3	-14.9	-28.0	-39.3	/	/
CN(CC(=O)Nc1ccc(F)c(F)c1F)C(=O)c1cc(-c2ccncc2)nc2ccccc12	-2.0	-3.7	7.0	6.5	21.6	1.1	/	/
CCOC(=O)/C(C#N)=C\c1cccnc1	10.5	5.2	21.4	-0.7	18.7	-6.4	/	/
Cc1cccc(CS(=O)(=O)c2nnc([C@H](Cc3ccccc3)NC(=O)OC(C)(C)C)o2)c1	69.1*	-21.5	105.6*	28.6	7.9	14.3	/	/	Mdm2-MdmX confirm=102.7*
Cc1nnc(NC(=O)CC23CC4CC(CC(C4)C2)C3)s1	13.0	-3.9	-5.3	16.8	-1.5	-0.8	/	/
O=C(COc1ccc(S(=O)(=O)N2CCOCC2)cc1)N1CCc2ccccc2C1	3.9	-4.2	-1.6	4.5	19.7	-0.1	/	/
Cn1nnnc1Sc1ncnc2scc(-c3cccc(C(F)(F)F)c3)c12	71.0*	-51.9*	94.7*	90.2*	83.8*	58.4*	91.2*	99.1*	Mdm2-MdmX confirm=103.0*
COc1ccc(O)c(C2=Nc3ccccc3N=C(c3cccs3)C2)c1	-2.0	-2.6	2.9	2.9	13.3	-26.7	/	/
Cc1ccc(C(=O)N/C(=C\c2ccc(C)o2)C(=O)O)cc1	-8.5	-0.1	10.6	3.5	3.4	6.2	/	/
O=C(c1ccc(Cl)cc1)N1CCc2c([nH]c3ccccc23)C1C(F)(F)F (configuration not stated)	-9.6	5.5	26.3	18.3	18.3	35.5	/	/
Cc1cccc(N2CCN(C(=S)Nc3ccc4nc(N5CCN(C)CC5)cc(C)c4c3)CC2)c1C	43.4	-73.1*	104.0*	-83.8	82.3*	8.1	-3.4	105.2*
Cc1ccc(-c2nc(NC(=O)c3nn(C)cc3[N+](=O)[O-])sc2C)cc1C	22.9	-38.4	109.0*	28.0	65.8*	19.3	1.4	104.8*	Mdm2-MdmX confirm=100.2*
COc1ccc(NC(=O)Cc2ccccc2)cn1	-9.4	-5.2	-10.7	0.5	-9.7	-8.1	/	/
O=[N+]([O-])c1ccc(S(=O)(=O)CC(CN2CCCCC2)N2CCCCC2)cc1 (configuration not stated)	81.4*	-43.1	107.8*	15.8	27.2	-18.6	/	/	Mdm2-MdmX confirm=103.2*
O=C(NCCN1C(=O)S/C(=C\c2ccc(Cl)c(Cl)c2)C1=O)C1COc2ccccc2O1 (configuration not stated)	20.9	-11.3	3.8	29.3	2.6	22.7	/	/
SMILES	CF NFkB block	KKLEB tox	Peg3 promoter	TWEAK Fn14 block	HIF-2a block	TROY NFkB inh	HIF-2a inh conf	HIF-1a cs	others
CCc1nc2c(OCc3ccc(C#N)cc3)cccn2c1N(C)C(=O)c1ccco1	-60.2	13.2	3.7	5.8	-0.4	-7.8	/	/
CC(C)C1C(c2ccccc2)N(C)C(c2ccccc2)CC1(O)c1ccccc1 (configuration not stated)	17.2	-3.4	33.9	18.9	53.2*	29.0	2.1	28.9
COc1cc(/C=C/[N+](=O)[O-])ccc1OC(=O)c1cc2ccccc2oc1=O	35.2	-4.0	68.6*	19.6	61.0*	52.7*	34.4	38.2
O=C(O)c1cc(-c2ccc3c(c2)OCCO3)n[nH]1	11.2	-6.0	0.3	-3.1	19.8	4.2	/	/
Cc1ccc(C(=O)Nc2nc(-c3ccccn3)cs2)o1	10.8	1.0	-12.0	7.5	-78.3	-20.5	/	/
CCCCN(CC)CCNC(=O)c1ccc2c(Cl)c3c(nc2c1)CCC3	-1.3	-7.4	3.5	9.4	-4.9	22.6	/	/
CCOC(=O)c1c(C)n(-c2ccc(F)cc2)c2ccc(O)cc12	12.0	-9.0	21.5	23.4	16.2	-0.2	/	/
COc1ccc(C2=NN(C(=O)COC(=O)c3ccc(S(C)(=O)=O)c([N+](=O)[O-])c3)C(c3ccco3)C2)cc1 (configuration not stated)	84.1*	-79.5*	94.5*	68.9*	61.1*	15.8	7.0	103.0*	Mdm2-MdmX confirm=103.2*
Cc1ccc(NC(=O)C(=Cc2ccc(C(=O)O)cc2)C(=O)Nc2ccc(C)cc2C)c(C)c1	13.8	-57.8*	95.5*	69.9*	84.6*	-24.8	92.0*	103.8*	Mdm2-MdmX confirm=102.5*
CCCCCCCCCCCCCCCC[N+](C)(C)CC	82.6*	18.6	101.6*	41.1	58.9*	32.5	46.3*	97.9*
O=C1CCc2cc(S(=O)(=O)NC(C(=O)N3CCN(c4ccccn4)CC3)c3ccccc3)ccc2N1 (configuration not stated)	4.5	3.3	15.0	1.8	17.8	16.0	/	/
COc1cc(/C=C(\NC(C)=O)C(=O)Nc2ccccc2C)ccc1OC(C)=O	11.3	6.4	5.0	-6.6	18.3	-3.6	/	/
